CCT chaperon mod = modulators of cytosolic chaperonin (CCT/TRiC) activity. activity change, % (test concentration not listed), hits read low. purified chaperonin ATPase assay, HTRF ADP detection, 30 min. AID 651819. hit rate 0.3% among 360,000; in the data active = activity change below about -30%
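TRiC (40 or 20 nM final, by batch activity) in 30 mM Tris pH 7.4, 100 mM KCl, 5 mM MgCl2, 1 mM DTT was treated with compound at 76 uM single dose, then 10 uM ATP, 30 min at 37 °C. ADP was read by HTRF Transcreener.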
Sfp PPTase inh = blocks B. subtilis Sfp PPTase activity; Q9F4F7; Biochemical Sfp PPTase activity, qHTS; Potency, µM, without a hit: largest response in the series, negative = inhibition, actives largely listed as inhibitors; hit rate 3.5% among 310,000; AID 1490;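 also: the enzyme is Sfp with the accession as filed and its product quenches rhodamine fluorescence; potency is read from the fitted curve at half-maximal effect; 0% = enzyme reaction without inhibitor and -100% = no enzyme wells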
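Step 1, compound plus 15 nM Sfp-PPTase, 15 min, room temperature. Step 2, add rhodamine-CoA (5 uM) and BHQ-2-YbbR (12.5 uM). Step 3, read 525/598 nm fluorescence at 0 and 30 min.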
PLK1 PBD block = PLK1 (human) polo-box domain binding inhibition; AID 720504; Plk1 PBD binding of FITC phosphopeptide, fluorescence polarization; P53350; Potency, µM, inactives show max response, negative = inhibition, usual class: inhibitors; hit rate 2.8% among 360,000; also: potency is read from the fitted curve at half-maximal effect; series mostly up to about 57 µM; nearly all actives have a fitted effect of over 65% in size
VDR inh = blocks the human vitamin D receptor. P11473. VDR-SRC2-3 peptide fluorescence polarization, 2 h. Potency, µM, inactives show max response, negative = inhibition, hits mostly inhibitors. hit rate 0.93% among 400,000. AID 504847; also: potency is read from the fitted curve at half-maximal effect
Target sequence (P11473 whole entry, looked up): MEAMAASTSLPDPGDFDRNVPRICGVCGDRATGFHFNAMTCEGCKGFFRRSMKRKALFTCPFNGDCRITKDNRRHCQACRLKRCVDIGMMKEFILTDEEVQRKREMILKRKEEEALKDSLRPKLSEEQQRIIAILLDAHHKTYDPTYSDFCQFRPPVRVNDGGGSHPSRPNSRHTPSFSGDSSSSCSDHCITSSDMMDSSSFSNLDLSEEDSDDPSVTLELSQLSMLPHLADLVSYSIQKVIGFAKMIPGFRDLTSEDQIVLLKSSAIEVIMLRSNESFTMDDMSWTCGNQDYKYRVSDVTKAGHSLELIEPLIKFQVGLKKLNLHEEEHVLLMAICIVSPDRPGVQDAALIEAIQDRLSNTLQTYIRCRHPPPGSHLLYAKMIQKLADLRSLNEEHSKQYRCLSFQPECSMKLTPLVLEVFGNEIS
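After 23 nl compound addition and a short centrifugation, plates sat for 2 hours at ambient temperature; polarization of fluorescence then indicated loss of VDR binding to peptide SRC2-3.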
G9a block = G9a (human) methyltransferase inhibition; G9a H3K9 monomethylation, AlphaScreen, 2 h; Potency, µM (top dose mostly 102 µM), without a hit: top-dose activity, negative = inhibition, usual class: inhibitors; hit rate 8.8% among 350,000; also: potency is read from the fitted curve at half-maximal effect; nearly all actives have a fitted effect of over 75% in size
Target sequence (Q96KQ7 913-1193 limits assumed): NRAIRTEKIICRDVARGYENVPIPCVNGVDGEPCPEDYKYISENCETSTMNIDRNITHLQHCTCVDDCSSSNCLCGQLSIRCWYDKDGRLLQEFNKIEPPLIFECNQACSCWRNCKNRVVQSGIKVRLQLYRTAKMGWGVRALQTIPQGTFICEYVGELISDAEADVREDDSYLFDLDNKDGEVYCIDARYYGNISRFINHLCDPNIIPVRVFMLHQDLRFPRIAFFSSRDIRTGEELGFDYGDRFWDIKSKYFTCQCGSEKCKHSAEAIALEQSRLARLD
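Signal arises when biotinylated H3K9 peptide, once monomethylated, bridges streptavidin donor and antibody-captured acceptor beads. Enzyme at 20 nM was preincubated 15 min with test compounds; peptide 500 nM and SAM 20 uM then reacted for 2 h.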
Mm-Cpn inhibitor = inhibitors of Methanococcus maripaludis chaperonin TRiC (MmCpn); Potency, µM (highest dose often 76.9 µM), without a hit: top-dose activity, negative = inhibition, usual class: inhibitors; hit rate 0.031% among 330,000; purified Mm-Cpn ATPase, ADP Transcreener TR-FRET; also: potency is read from the fitted curve at half-maximal effect; nearly all actives have a fitted effect of over 80% in size
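Reaction buffer contained 30 mM Tris pH 7.4, 100 mM KCl, 5 mM MgCl2 and 1 mM DTT. Mm-CPN (25 nM final) hydrolysed 10 uM ATP over 30 min at 37°C; ADP was read by HTRF.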
Active calls of the source: *; ? = inconclusive; . = no result given; [ ] = another dose, or the depositor's remark. Only some compounds are listed: those with a hit (about 10% of all), similar ones and a draw of the others. Unless noted, calls follow the shape of the dose curve; as a rule, active = well fitted curve in the direction sought with a large enough effect; inconclusive = small, poorly fitted or top-dose-only effect, or another doubt; inactive = no such curve, though single readings can be large; an effect the other way counts as inactive or inconclusive. Unless noted, % is scaled to controls: 0 for no effect and ±100 for the full control effect.

SMILES	CCT chaperon mod	Sfp PPTase inh	PLK1 PBD block	VDR inh	G9a block	Mm-Cpn inhibitor
O=C1/C(=C/c2ccc(O)cc2)SC(=S)N1Cc1cccnc1	-10	-5%	-10%	-8%	-45%[59 µM]	?
COc1coc(C(O)C[N+](=O)[O-])cc1=O (stereo unspecified)	0	32µM*	-7%	1%	?	0%
COc1ccc(N2CCN(c3ncnc4scc(-c5ccccc5)c34)CC2)cc1	-3	-6%	-1%	7%	7.9µM*	-3%
COc1ccc(OCCCC(=O)Nc2cc([N+](=O)[O-])ccc2C)cc1	-44*	0%	-16%	14%	?	-1%
CCN(CC)S(=O)(=O)c1cccc(C(=O)N/N=C/c2cc(OC)c(O)c(OC)c2)c1	-2	-9%	-9%	2%	10µM*	-2%
COc1ccc(/C=C2\CCc3ccccc3C2=O)cc1Cn1nc(C)cc1C	-3	20µM*	1%	-23%	0%[12.7 µM]	1%
CN1C=CC=C/C1=C1\SC(=S)N(c2ccccc2)C1=O	0	25µM*	-19%	?	18µM*	0%
Cc1cccc(CNC(=O)c2ccc(NC(=O)C3=CSCCO3)cc2)c1	-3	16%	27µM*	?	-9%[59 µM]	-1%
CCOc1ccccc1NC(=O)Cn1ccn(Cc2ccc(C)cc2)c(=O)c1=O	.	.	.	11%	-17%[59 µM]	.
COc1ccc(C(=O)Nc2ccc(NC(=O)c3cccc(F)c3)cn2)cc1	1	6%	?	-2%	45µM*	-2%
CCOc1ccc(-c2nc(CSCC(=O)N3CCN(c4ccc(F)cc4)CC3)c(C)o2)cc1	.	.	.	12%	?	.
CC1CCN(C(=O)CSc2nc3ccccc3nc2Cc2ccccc2)CC1	.	.	.	1%	18%[59 µM]	.
CSc1ccc(NC(=O)C(C)N2CCN(C)CC2)cc1 (stereo unspecified)	1	-21%	8%	24%	45µM*	-3%
CN(C)c1ncc2nc(-c3ccc(Cl)cc3)c(=O)n(C[C@H]3CCCO3)c2n1	.	10%	.	-9%	3%[0.501 µM]	.
COc1cccc2cc(C(=O)Nc3ccc(F)cc3)c(=Nc3ccc(C(=O)O)cc3)oc12	-13	-1%	?	10%	35µM*	1%
CN(CC(=O)Nc1ccc(Cl)c(Cl)c1)C1CCCCC1	1	-21%	6%	3%	22µM*	1%
CCOc1cc(Cl)c(S(=O)(=O)n2ccnc2)cc1Cl	.	.	.	-4%	5%[59 µM]	.
CC(CNC(=O)Cn1ccc2cc(S(=O)(=O)N3CCCCCC3)ccc21)c1ccccc1 (stereo unspecified)	.	.	.	2%	-26%[59 µM]	.
Cn1cccc1/C=C(/C#N)c1ccc(F)cc1	-4	4%	-12%	-3%	?	3%
CN(Cc1ccccc1)S(=O)(=O)c1csc(C(N)=O)c1	0	11%	7%	-18%	23%[59 µM]	2%
Cc1ccc(C)c(N2C(=O)N(Cc3ccccc3C)c3ccccc3S2(=O)=O)c1	.	.	.	1%	-8%[59 µM]	.
CCOC(=O)c1c(C)c(-c2ccccc2)n(CC(=O)NC2CCCCC2)c1C	.	.	.	1%	16%[59 µM]	.
Cc1onc(-c2c(Cl)cccc2Cl)c1NC(=O)NNc1ccccc1	0	2%	-4%	-22%	40µM*	1%
N#Cc1cccc(NC(=O)Nc2cccs2)c1	-4	?	-13%	0%	79µM*	1%
Cc1ccc(/C=C/C(=O)c2ccc([N+](=O)[O-])o2)cc1	-1	.	-28%	5.6µM*	-5%[2.33 µM]	1%
SMILES	CCT chaperon mod	Sfp PPTase inh	PLK1 PBD block	VDR inh	G9a block	Mm-Cpn inhibitor
Clc1ccc(Cc2nn3c(Cn4nnc5ccccc54)nnc3s2)cc1	1	28µM*	27µM*	-22%	?	1%
COc1cc(OC)c2c(c1)OC1Cc3cc(OC)c(OC)cc3C2O1 (stereo unspecified)	.	-17%	.	.	.	.
CCc1ccc(NC(=O)Cn2c(=O)n(Cc3nc(C)no3)c(=O)c3cc4c(cc32)OCO4)cc1	.	.	.	12%	9%[59 µM]	.
CCN1CCN(Cc2c(O)ccc3oc(C)c(C(=O)Nc4ccc(OC)c(Cl)c4)c23)CC1	.	.	.	22%	-22%[59 µM]	.
COc1cc(CN2CCC(C(=O)NCC(C)(C)CN(C)C)CC2)ccc1OCc1ccccc1	0	-23%	-4%	-6%	10µM*	0%
CCc1ccc(NS(=O)(=O)c2ccc3[nH]cc(C(=O)N4CCc5ccccc54)c(=O)c3c2)cc1	0	-8%	-4%	-3%	50µM*	-1%
CN(C)c1ccc(N=Nc2ccc(S(N)(=O)=O)cc2)cc1	-9	-7%	-3%	-16%	?	-5%
O=c1[nH]c2ccc(S(=O)(=O)Nc3cc(Cl)ccc3O)cc2o1	.	.	.	-3%	3.2µM*	.
Nn1c(SCc2nc3ccccn3c2Br)nnc1-c1cccnc1	0	0%	-16%	-6%	-2%[59 µM]	-1%
CCOC(=O)C1(Cc2cccc(F)c2)CCN(C2CCOCC2)CC1	-2	-2%	-9%	-6%	5%	0%
COc1ccc2c(c1)O[C@@H](c1ccc3c(c1)OCO3)[C@H](OC(=O)Nc1ccc(OC(F)F)cc1)C2=O	.	27%	.	-4%	.	.
CCOc1nc2c(c(-c3cccs3)c1C#N)Cc1ccccc1-2	-2	17%	-11%	11%	-37%	1%
CN(C)/C=N/C(=S)Nc1ccccc1F	-3	-25%	-8%	9%	7%[12.7 µM]	-2%
O=C(O)C(Cc1ccccc1)N1C(=O)/C(=C/c2cccnc2)SC1=S (stereo unspecified)	0	79µM*	0%	?	.	0%
CCOc1ccc(-n2c(-c3ccco3)nc3c(cnn3-c3ccc(C)cc3)c2=O)cc1	-3	23%	-7%	17%	8%	1%
Cc1c(C(=O)Nc2ccc3c(c2)OCO3)oc2ccccc12	-1	-6%	-6%	-15%	-9%	2%
Cc1cc(S(=O)(=O)N2CCN(CC(=O)N(C)Cc3ccccc3)CC2)ccc1Br	-2	.	0%	-20%	56µM*	-4%
Nc1ccc(C(=O)N/N=C\c2ccc(OC(=O)c3ccccc3Cl)cc2)cc1	-4	8%	-14%	-25%	20%	3%
O=S(=O)(c1ccc(N2CCC(c3ccc(Cl)cc3)=N2)cc1)N(CCO)CCO	-3	?	30µM*	3%	?	-18%
N#CCc1c(C#N)c(N)nc(N2CCN(S(=O)(=O)c3ccccc3F)CC2)c1C#N	0	7%	-2%	-13%	-1%	?
Cc1cc(C)nc(NS(=O)(=O)c2ccc(NC(=O)COc3ccccc3)cc2)n1	-2	13%	-9%	16%	-2%[59 µM]	-2%
